Assay results published in PubChem BioAssay (NCI).
The panel holds about 83,000 compounds, 20% with a hit somewhere; the sample as a whole holds those more often.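 Single-dose data. Exposure time 48 hours. Values below 10 considered active.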 The source made the active and inactive calls.

These compounds were tested on NCI-H460 lung (assay: NCI-60 one-dose screen, 48 h (100 = growth as untreated, 0 = no growth, -100 = all killed)). Settings: 10 µM unless noted.
For `N#CSc1c[nH]c2cccc(/C=C/C(=O)/C=C(O)/C=C/c3cccc4[nH]cc(SC#N)c34)c12`, the growth was -22.9% (active).
In the case of `COCCn1cc(-c2csc(-c3c[nH]c4ccc(Br)cc34)n2)c2cccnc21`, the growth is reported as 20.7% (inactive).
With `N#CC1CCc2c(c(-c3ccc4nc(N)sc4c3)nc3ccc4[nH]ncc4c23)C1` (stereo not given) the growth was 12.4% (inactive).
For `NS(=O)(=O)c1ccc(-c2cc(-c3nnc(SCC(=O)Nc4ccc(C(=O)/C=C/c5ccc(Cl)cc5)cc4)n3-c3ccccc3)c3ccccc3n2)cc1`, the growth was 97.7% (inactive).
In the case of `O=C(Nc1cc(Cl)ccc1O)c1cccc(Nc2ccnc(C(F)(F)F)c2)c1`, the growth is reported as 30.5% (inactive).
In the case of `CC/C(Cc1ccccc1)=C(\c1ccc(OCCCN(C)C)cc1)c1ccc(OC(=O)NCc2ccccc2)cc1`, the growth is reported as 7.02% (active).
With `Clc1c(Cl)[n+](Cc2ccc3ccccc3c2)cn1Cc1ccc2ccccc2c1` the growth was 26.1% (inactive).
`CSC(SC)=C(C#N)c1nc2ccccc2s1` was tested, and the growth was 57.7% (inactive).
`O=C(CN1CCCCCC1)Nc1nc2ccc(NCc3ccc(Cl)cc3)cc2s1` was tested, and the growth was 97% (inactive).
`CCC1S/C(=N\N=C(\C)c2cc3cc(Cl)ccc3o2)N(c2ccccc2)C1=O` (stereo not given) was tested, and the growth was 122% (inactive).
For `Cc1ccc(C)c(/C=C2\CN(C(=O)OC(C)(C)C)C/C(=C\c3cc(C)ccc3C)C2=O)c1`, the growth was 45.3% (inactive).
With `COc1ccc(-c2n[nH]c(=O)c3nc(NC(=S)Nc4ccc(Oc5ccccc5)cc4)sc23)cc1` the growth was 101% (inactive).
For `O=C1/C(=C\c2ccccn2)c2ccccc2N1c1c(Cl)cccc1Cl`, the growth was -29.3% (active).
In the case of `Cc1ncc(C(=O)Nc2ccc(CN3CCN(C)CC3)c(C(F)(F)F)c2)cc1C#Cc1cnc(N)c2ncccc12`, the growth is reported as 27.1% (inactive).
For `CNC(=O)c1cc(Oc2ccc3c(c2)sc2nc(-c4ccc(OC)cc4)cn23)ccn1`, the growth was 6.83% (active).
In the case of `O=C1Nc2c(C(=O)O)cccc2/C1=N/c1n[nH]c(=S)s1`, the growth is reported as 93.4% (inactive).
In the case of `COC(=O)c1ccc(NC(=O)Nc2ccc(C(=O)OC)cc2)cc1`, the growth is reported as 110% (inactive).
For `COc1ccc(/C=C/C(c2cc(OC)c(OC)c(OC)c2)n2ccnc2)cc1O` (stereo not given), the growth was 16.5% (inactive).
`Cc1nc2sc(C(=O)Nc3cccc(Br)c3C)c(N)c2cc1C(O)c1ccccc1` (stereo not given) was tested, and the growth was -0.559% (active).
For `C=C1C(=O)O[C@H]2[C@H]1CC/C(COC(=O)/C=C/C(=O)OC/C1=C/CC[C@@]3(C)O[C@H]3[C@H]3OC(=O)C(=C)[C@@H]3CC1)=C\CC[C@@]1(C)O[C@@H]21`, the growth was 100% (inactive).
With `COc1ccc(-c2ccc(-c3ccc(C(=N)N)nc3)s2)cc1Cl` the growth was -80.3% (active).
In the case of `COc1cc(/C=N/Nc2ccc(Br)cc2)cc(OC)c1OC`, the growth is reported as 31.1% (inactive).
`C#CCOc1cccc(-c2ncnc3cc(NC(=O)C=C)ccc23)c1` was tested, and the growth was 29.1% (inactive).
In the case of `O=c1ccc(=O)n(-c2nc(-c3ccc([N+](=O)[O-])cc3)cs2)[nH]1`, the growth is reported as 102% (inactive).
`CCCCCCCCCCCCCCCCCC1=NC(C)(C)CN1CC(C)O` (stereo not given) was tested, and the growth was 4.24% (active).
`CC1=C(C(=O)Nc2nc(-c3ccc(Cl)cc3)cs2)[C@H](c2ccc(O)cc2)NC(=O)N1` was tested, and the growth was 104% (inactive).
In the case of `O=C(Cn1nnc2ccccc21)N/N=C/c1c[nH]c2ccccc12`, the growth is reported as 21% (inactive).
For `Cn1c(=O)c2[nH]c(SCC(=O)Nc3ccc(C(=O)/C=C/c4ccccc4Cl)cc3)nc2n(C)c1=O`, the growth was 102% (inactive).
With `O=c1nc(-c2ccccc2)c2cc(-c3ccc(C(F)(F)F)nc3)ccc2[nH]1` the growth was 106% (inactive).
In the case of `CN(C)S(=O)(=O)Oc1ccc(-c2sc3cc(OS(=O)(=O)N(C)C)ccc3c2C(=O)c2ccc(OCCN3CCCCC3)cc2)cc1`, the growth is reported as 32.2% (inactive).
In the case of `O=S(=O)(NCCCNc1nccc(-c2c(-c3cccc(F)c3)nc3occn23)n1)c1ccc(F)cc1`, the growth is reported as 52.7% (inactive).
In the case of `Cc1ccc(-c2nc(N3CCNCC3)c3oc(-c4ccc(C)cc4)nc3n2)cc1`, the growth is reported as -68.3% (active).
For `COc1ccc(Cn2cc3c(c2-c2ccccc2)CCc2cnoc2-3)cc1`, the growth was 2.53% (active).
For `CC(C)(C)n1cc(-c2ccnc(NCCCNS(=O)(=O)c3ccc(C(F)(F)F)cc3)c2)c(-c2cccc(F)c2)n1`, the growth was 76.7% (inactive).
For `O=C(/C=C/c1ccccc1)c1ccc(Nc2nc(Nc3ccc(F)cc3)nc(Nc3ccc(Cl)cc3)n2)cc1`, the growth was 82.1% (inactive).
For `COc1ccc2c(c1)/C(=N/c1n[nH]c(=S)s1)C(=O)N2`, the growth was 92.9% (inactive).
In the case of `Cc1ccc2nc(NC(=O)CSc3nc(-c4ccccc4)c(C#N)c4nnnn34)sc2c1`, the growth is reported as 104% (inactive).
In the case of `N=C(N)c1ccc(-c2ccc(-c3cc(Cl)cc(Cl)c3)s2)nc1`, the growth is reported as -60.3% (active).
For `COc1ccc(Oc2nc(Nc3ccc(N4CCOCC4)cc3)ncc2NC(=O)Nc2cc(OC)cc(OC)c2)cc1`, the growth was -36.5% (active).
In the case of `CCCCNc1cc(-c2cn[nH]c2-c2cc(C)cc(OC)c2)nc(-c2cccnc2)n1`, the growth is reported as 99.7% (inactive).
